# Bioassay records as filed in PubChem BioAssay.
# The list is not random: actives were taken first. Their share in the collection is about 5.9%.
# Coupling enz = inhibits coupling enzyme system, counter-screen for aldolase hits; coupling enzyme system counterscreen, AmpLite Red fluorescence; activity change, negative = inhibition, % at 58.2 µM, hits read low; hit rate 0.67% among 290,000; AID 2472; in the data active = activity change below about -30%
#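 First, compound is pin-transferred into glyceraldehyde-3-phosphate coupling-enzyme reagent at 57.5 uM final and held 10 min at RT. Next, substrate, coupling system and AmpLite Red are added. After 20 min RT, fluorescence (525/598 nm) is read.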
# VP16 counter = counter-screen for ROR gamma inhibitors: Gal4-VP16 reporter. Potency, µM (series often up to 53.6 µM), for inactives: top-dose activity, negative = inhibition, hits mostly inhibitors. hit rate 3.5% among 310,000. AID 2546. Drosophila S2 Gal4-VP16 UAS-luciferase, luminescence, 20 h;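 also: Gal4-VP16 expression switched on by copper sulfate through the metallothionein promoter; potency is read from the fitted curve at half-maximal effect; nearly all actives have a fitted effect of over 50% in size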
# TrxR1 substrate = is turned over as a substrate by rat TrxR1; hit rate 0.01% among 390,000; purified TrxR1 substrate turnover, NADPH consumption readout; Potency, µM (titrated, usually from 114 µM), inactives show at the top dose activity change, negative = substrate turnover; O89049; also: potency is read from the fitted curve at half-maximal effect; nearly all actives have a fitted effect of over 50% in size
#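 Rat TrxR1, dispensed at 90 nM, was prereduced with 400 uM NADPH (final) for 5 min at ~22 deg C, then incubated with compound 15 min before 400 uM selenite. A first-read NADPH fluorescence drop versus no-compound background flagged substrates.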
# RORg inh = ROR gamma (mouse) transcription inhibition; Potency, µM (doses to about 53.6 µM), for inactives: at the highest dose activity change, negative = inhibition, most hits filed as inhibitors; P51450; Drosophila S2 Gal4-RORgamma UAS-luciferase reporter, 20 h; hit rate 5.4% among 310,000; also: potency is read from the fitted curve at half-maximal effect; nearly all actives have a fitted effect of over 60% in size
# Target sequence (P51450 whole entry, looked up, the tested form may be a part): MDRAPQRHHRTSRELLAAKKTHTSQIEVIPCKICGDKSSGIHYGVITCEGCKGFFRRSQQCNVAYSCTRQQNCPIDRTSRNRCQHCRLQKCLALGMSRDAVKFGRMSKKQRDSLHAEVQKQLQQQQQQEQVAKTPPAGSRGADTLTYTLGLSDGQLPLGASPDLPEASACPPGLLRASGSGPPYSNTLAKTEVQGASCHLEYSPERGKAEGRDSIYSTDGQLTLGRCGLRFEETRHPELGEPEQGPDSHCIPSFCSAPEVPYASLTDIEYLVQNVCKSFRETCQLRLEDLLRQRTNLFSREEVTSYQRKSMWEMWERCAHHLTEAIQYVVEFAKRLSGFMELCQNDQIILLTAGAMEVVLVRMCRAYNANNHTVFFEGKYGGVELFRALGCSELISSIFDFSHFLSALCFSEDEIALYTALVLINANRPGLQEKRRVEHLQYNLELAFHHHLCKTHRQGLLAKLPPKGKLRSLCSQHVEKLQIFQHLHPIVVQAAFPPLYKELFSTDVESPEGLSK
#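 In this cell-based reporter format, copper sulfate (700 uM final) drives Gal4–ROR gamma fusion expression from a metallothionein promoter in Drosophila Schneider cells; compounds preincubated 1 hr, reporter read after 20 hr at ambient temperature.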
# rTrxR1 inhibitor = rat TrxR1 inhibition; recombinant rTrxR1, NADPH fluorescence consumption, selenite substrate; Potency, µM (top dose mostly 114 µM), without a hit: top-dose activity change, negative = inhibition, hits mostly inhibitors; hit rate 1% among 390,000; also: potency is read from the fitted curve at half-maximal effect; nearly all actives have a fitted effect of over 65% in size
#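 Rat TrxR1 (90 nM in the dispensed reagent) was pre-reduced with 400 uM NADPH for 5 min at room temperature, then incubated with compound for 15 min. After 400 uM selenite was added, NADPH fluorescence (Ex 340/Em 450 nm) was followed for 8 min.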
# GALK inh = blocks human galactokinase activity; P51570; hit rate 0.007% among 270,000; Purified GALK, Kinase-Glo residual ATP luminescence; Potency, µM (series often up to 57.5 µM), inactives show at the highest dose activity change, negative = inhibition, hits mostly inhibitors; also: potency is read from the fitted curve at half-maximal effect
#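 Luminescence from leftover ATP (Ultra-Glo luciferase/luciferin) served as read-out after a 1 h room-temperature reaction of 5 nM GALK with 35 uM ATP and 100 uM galactose.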
# * = called active by the depositor; ? = inconclusive; . = no result given; [ ] = another dose, or the depositor's remark. Unless noted, calls follow the shape of the dose curve; as a rule, active = well fitted curve in the direction sought with a large enough effect; inconclusive = small, poorly fitted or top-dose-only effect, or another doubt; inactive = no such curve, though single readings can be large; an effect the other way counts as inactive or inconclusive. % is scaled to controls: 0 for no effect and ±100 for the full control effect.
SMILES,Coupling enz,VP16 counter,TrxR1 substrate,RORg inh,rTrxR1 inhibitor,GALK inh
CC(C)Cc1cc(C(=O)Nc2ccccc2)c2ccccc2n1,-1,-7%,7%[57.1 µM],2%,1%[57.1 µM],.
COc1cc([N+](=O)[O-])ccc1-c1ccc(/C=C2\C(=O)ON=C2c2ccccc2)o1,.,.,-8%,.,7.9µM*,.
Cc1ccc(N2C(=O)CC(N(O)C3CC(=O)N(c4ccc(C)cc4)C3=O)C2=O)cc1 (stereo not drawn),1,-9%,2%[57.1 µM],23%,?,1%
CCc1ccc(C(=O)COC(=O)CNC(=O)CNS(=O)(=O)c2ccccc2)cc1,.,-1%,-3%,-1%,-5%,-2%
CCCCCC(=O)Nc1nnc(CCc2ccccc2)s1,-5,?,6%,13µM*,39%,-4%
COc1ccc(C(=O)/C=C/c2ccsc2)cc1CSCC(=O)O,.,10µM*,-19%,10µM*,-36%,1%
CC(Oc1ccccc1Br)C(=O)N1CCc2ccccc21 (stereo not drawn),-4,3%,-9%,14µM*,-10%,2%
O=C(Nc1ccc(N2CCOCC2)cc1)c1cnccn1,-1,7.9µM*,-3%,5µM*,4%,9%
COc1ccc(Cc2nc3ccc(C(=O)N4C[C@@H](C)O[C@@H](C)C4)cc3o2)cc1OC,.,?,-1%,?,3%,-1%
C=CCNC(=S)Nc1cc(C)ccn1,2,4µM*,-4%[57.1 µM],1µM*,15%[57.1 µM],-1%
O=C(N/N=C/c1ccccn1)c1cccc([N+](=O)[O-])c1,0,13µM*,-10%,4.5µM*,7%[57.1 µM],10%
CCOC(=O)c1c(NC(=S)Nc2cccc(C)c2)sc2c1CC(C)(C)SC2,0,2µM*,-5%,2µM*,?,0%
C=C(Br)Cn1c(CCC)nc2ccccc21,1,-4%,-11%,?,-13%,4%
Cc1nc(N2CCOCC2)c2nc(-c3ccccc3)n(CCN3CCCCC3)c2n1,3,2%,.,-12%,.,.
CC(=O)CCc1oc2ccc(C)cc2c1-c1ccccc1,2,-5%,8%[57.1 µM],36%,7%[57.1 µM],11%
O=C(Nc1cccc(Cl)c1)c1cc(S(=O)(=O)N2CCC3(CC2)OCCO3)ccc1F,.,.,1%[57.1 µM],.,10%[57.1 µM],.
FC(F)C(F)(F)Oc1cccc(-c2n[nH]c(=S)n2Cc2ccccc2)c1,.,.,-6%[57.1 µM],.,-17%[57.1 µM],.
O=C(Nc1cccnc1Cl)c1cccs1,1,-2%,2%,20%,8%,-1%
Cc1ccc(-c2nc3ccccc3s2)cc1NC(=S)NC(=O)c1cccc2ccccc12,1,16%,-6%,-16%,0%,-2%
COc1ccc(OCc2cc(C(=O)N(C)C3CCOCC3)no2)c2ccccc12,-37*,22%,10%,37%,45%,-10%
O=C1C(c2ccccc2)NC(=S)N1C1CCCCC1 (stereo not drawn),4,4%,-5%,-37%,-2%,0%
O=C(NN=C(c1ccccc1)c1ccccn1)c1ccccc1,.,.,-5%,.,-11%,.
CC1CCN(c2ccccc2NC(=S)NC(=O)C(C)(C)C)CC1,3,?,0%,1.6µM*,9%,3%
O=C(NC(=S)Nc1ccccc1O)c1cncc(Br)c1,.,.,-22%[57.1 µM],.,2%[57.1 µM],.
O=C(NC(c1ccccc1)c1cc(Cl)c2cccnc2c1O)c1cccnc1 (stereo not drawn),-2,0.79µM*,.,0.63µM*,.,1%
O=C(Cn1cnc2ccccc21)Nc1ccc(SC(F)F)cc1,3,7.9µM*,-6%[57.1 µM],4µM*,-4%[57.1 µM],-8%
CC(=O)Nc1ccc(C(=O)NNC(=O)C2CC2)cc1,3,2%,13%,-11%,33%,4%
COc1ccc(C(=O)Nc2nc(C)cs2)cc1S(=O)(=O)N1CCCC1,0,-16%,-1%[57.1 µM],5%,13%[57.1 µM],7%
S=C(NCCc1ccccc1)Nc1cccc2cnccc12,-36*,4.5µM*,11%[57.1 µM],5µM*,25%[57.1 µM],11%
